Data from PubChem BioAssay AID2314 (National Center for Advancing Translational Sciences (NCATS), 2010).
Hit rate of the full screen: of about 300,000 compounds, about 37,000 (12%) were called active. The full list was thinned out, with actives kept by preference. Unmarked numbers belong to inactive results. No stated cut-off is given here; in the data, active means max response mostly above about 13% (no sharp cut-off); inactive means mostly below about 14%.

test: Cycloheximide Counterscreen for Small Molecule Inhibitors of Shiga Toxin; conditions: cell reporter, cycloheximide protein synthesis inhibition counterscreen; hits give high values; further: read at 38.3 µM for the half of the compounds with a filed dose; 0% is about no effect

SMILES	max response
CC(=O)N1c2ccc(S(=O)(=O)N3CCCC(C(=O)NCc4ccc(Cl)cc4)C3)cc2CC1C (stereo not given)	10.9%
CC(C)c1ccc(S(=O)(=O)N2CCC3(CC2)OCCO3)cc1	-1.14%
Cc1cc(=O)oc2cc(NC(=O)C3CC(=O)N(Cc4ccccc4)C3)ccc12 (stereo not given)	5.63%
O=C(Nc1ccc(S(=O)(=O)N2CCc3ccccc3C2)cc1)c1ccccc1	-1.47%
CN(C)CCN=c1cc(-c2ccccc2)oc2ccc(Cl)cc12	23.6% (active)
CC(C)CCNC(=O)c1ccc2c(Cl)c3c(nc2c1)CCC3	48.4% (active)
COc1ccc(N2CCC(N3CCN(C)C(CCO)C3)CC2)cc1 (stereo not given)	-1.24%
CCCn1c(C(O)c2ccc(OCC)cc2)nc2ccccc21 (stereo not given)	-3.7%
COc1ccc(NC(=O)CCCC2CCCCC2)c(OC)c1	31.1% (active)
Cc1ccc(OC(=O)c2c(C)nn(-c3ccccc3)c2C)cc1	47.6% (active)
CC1CCN(C(=O)CCNC(=O)c2ccccc2)CC1	31.5% (active)
O=C(Nc1ccc2ccccc2c1)Nc1ccc2snnc2c1	14.6%
Cc1cn(C2C=CC(CO)O2)c(=O)[nH]c1=O (stereo not given)	-1.84%
O=C(NCc1ccco1)c1cccn2c(=O)c3c4c(sc3nc12)CCCC4	13.5%
Cc1ccc2c(C)c(C(=O)N3CCC(N4CCC(C(=O)NC5CC5)CC4)CC3)oc2c1	0.384%
O=C(CNC(=O)OCc1ccccc1)Oc1cc2oc(=O)cc(-c3ccccc3)c2cc1Cl	7.2%
O=C(c1ccc2ccccc2n1)N1CCN(c2ccccc2Cl)CC1	25.6% (active)
CCOc1ccc(C(=O)Nc2ccc(S(=O)(=O)Nc3cc(C)on3)cc2)cc1	-5.61%
O=C1CCC(C(=O)N2CCCCO2)CN1Cc1cccc(C(F)(F)F)c1 (stereo not given)	30% (active)
CC1CC(C)CN(S(=O)(=O)c2cccc3nonc23)C1 (stereo not given)	-1.35%

SMILES	max response
OCCN(Cc1ccccc1)Cc1ccc(Cl)cc1	-2.21%
COc1ccc(/C=C2/SC(=O)N(CCCCCC(=O)Nc3ccccc3C(=O)O)C2=S)cc1	-7.35%
Cc1cccc(-c2c(NC(=O)c3ccco3)oc3ccc(Cl)cc3c2=O)c1	-1.7%
CCOc1cc(NC(=S)NCc2ccco2)c(OCC)cc1NC(=O)c1ccco1	6.2%
CCOC(=O)c1c(-c2ccccc2)oc2ccc(OCC(N)=O)cc12	-1.21%
CC(=O)c1ccc(NC(=O)c2ccc(-n3cncn3)c([N+](=O)[O-])c2)cc1	5.03%
CCNc1ccc(C(=O)OCC(=O)N2c3ccccc3NC(=O)C2(C)C)cc1[N+](=O)[O-]	-4.72%
COc1ccc([N+](=O)[O-])cc1N(CC(O)Cn1nnc2ccccc21)S(=O)(=O)c1ccc(C)cc1 (stereo not given)	10.2%
COc1ccc(OC)c(NC(=O)c2ccc3c(c2)C(=O)N(c2ccc(OC(C)=O)cc2)C3=O)c1	2.74%
O=C(CCC1CCCC1)N=C1SC2CS(=O)(=O)CC2N1Cc1ccccc1 (stereo not given)	0.661%
COc1ccc(OCC(O)CN(C)C(=O)C(C)Oc2ccccc2)cc1 (stereo not given)	-1.78%
Cc1ccc(NC(=O)/C(=C/c2ccc([N+](=O)[O-])cc2)NC(=O)c2ccccc2)cc1	-3.41%
S=C(Nc1ccc(Cl)cc1Cl)N1CCCC1	60.1% (active)
COc1ccc(CN2CCn3ncc(C(=O)Nc4ccc(Cl)cc4Cl)c3C2=O)cc1	-1.27%
CCOC(=O)N1CCC(NC(=O)c2cnn3ccccc23)CC1	-4.51%
NC(=O)NC(=O)CSc1nc2cc([N+](=O)[O-])ccc2n1-c1cccc(C(F)(F)F)c1	-1.36%
Fc1ccc(-n2c(Cc3ccccc3)nnc2SCc2nc(-c3ccc(Cl)cc3)no2)cc1	-3.26%
Cc1ccc2c(c1)N(CC(=O)N1CCCC(C)C1)C(=O)CO2 (stereo not given)	-3.96%
CS(=O)(=O)N1CCN(C(=O)CSc2ccccc2)CC1	-1.13%
COc1ccc(-c2nn(CCC#N)cc2C(=O)O)cc1	0.75%

SMILES	max response
O=C(Cc1cccs1)Nc1nnc(C2CC2)s1	8.46%
O=C(CCc1ccccc1)NNC(=O)COc1ccc(Cl)cc1	0.663%
c1ccc(CSc2nnc(-c3ccco3)n2Cc2ccccc2)cc1	27.8% (active)
O=C(Cc1nn[nH]n1)NCCC1=CCCCC1	-1.06%
COc1ccc(-c2nc(CS(=O)(=O)CC(=O)NCc3cccc(Br)c3)c(C)o2)cc1	6.41%
Cc1csc2ncc(C(=O)N(Cc3ccccc3)c3ccccn3)c(=O)n12	-6.72%
COc1ccc(CCN(C)C(=O)C23CC4CC(CC(Cl)(C4)C2)C3)cc1OC	6.24%
COc1cccc(NC(=O)C(C)Oc2ccccc2)c1 (stereo not given)	4.2%
Cn1ccnc1SCC(=O)Nc1ccc2c(c1)OCCO2	18%
Cc1ccccc1C(CC(=O)c1cccs1)C(C#N)C#N (stereo not given)	58.6% (active)
Cc1[nH]c2ccccc2c1C(=O)CSCC(=O)O	-0.861%
CN(C)c1ccnc(Nc2ccc(F)cc2)c1C#N	-1.37%
O=C(N/N=C/c1ccc(OCc2ccccc2)cc1)c1ccc(O)cc1	18.7%
Cc1c(C(=O)Nc2cccc(-c3nnc4n3CCCCC4)c2)oc2ccccc12	13%
CCN(CC)c1ccc(NC(=O)CN2CCN(c3ccccn3)CC2)cc1	-3.57%
CCOc1ccc(NC(=O)NNC(=O)c2ccc(Cl)cc2Cl)cc1	-2.33%
O=C(Nc1ccc2c(c1)OCCO2)c1ccncc1	33.1% (active)
CC(=O)NCCC(=O)Nc1nc(C)c(Cc2ccc3c(c2)OCO3)s1	11.6%
Cc1ccc(OCC(=O)Nn2cnc3ccccc32)cc1	8.71%
CC(/C=N/NC(=O)c1ccncc1)=C\c1ccco1	10.3%
